Screens (PubChem BioAssay)
GPR151 ag = activators of human GPR151, primary screen, cell-based, PathHunter beta-arrestin, luminescence; G-protein coupled receptor 151 (Homo sapiens), Q8TDV0; 1% of 650,000 active; activation, % at 11.2 µM; PathHunter beta-arrestin GPR151 cells; in the data active means activation above about 4.9%;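 further: 0% = median of compound wells and 100% = cells with positive control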
Target sequence (Q8TDV0 whole entry, looked up): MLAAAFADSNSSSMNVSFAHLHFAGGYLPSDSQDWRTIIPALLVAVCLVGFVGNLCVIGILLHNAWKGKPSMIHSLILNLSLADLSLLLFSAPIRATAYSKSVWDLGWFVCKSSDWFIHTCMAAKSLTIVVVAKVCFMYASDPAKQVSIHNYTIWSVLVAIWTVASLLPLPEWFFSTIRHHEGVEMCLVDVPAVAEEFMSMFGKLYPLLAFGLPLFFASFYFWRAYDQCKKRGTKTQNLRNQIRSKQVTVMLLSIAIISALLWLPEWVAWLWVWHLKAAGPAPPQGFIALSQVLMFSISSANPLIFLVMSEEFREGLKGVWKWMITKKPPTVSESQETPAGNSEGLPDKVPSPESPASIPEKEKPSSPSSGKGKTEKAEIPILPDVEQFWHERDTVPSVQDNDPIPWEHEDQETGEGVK
FBW7 act = FBW7 E3 ligase activators, primary screen, biochemical, AlphaScreen, human | normalized activity (activation), % at 26.1 µM | 0.13% of 650,000 active | AlphaScreen FBW7–phospho-cyclin E peptide binding, activator screen; in the data active means normalized activity above about 1.9%;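 further: purified mutant Fbw7 with reduced substrate affinity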
MITF inh = MITF inhibitors, primary screen, biochemical, AlphaScreen, human; Microphthalmia-associated transcription factor (Homo sapiens), O75030; AlphaScreen MITF homodimerization, bead proximity signal; inhibition, % at 2.6 µM; 0.91% of 650,000 active; AID 1259374, 2018; in the data active means inhibition above about 50%;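 further: 0% = vehicle wells with protein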
TEAD-YAP block = TEAD-YAP interaction inhibition, primary screen, TEAD-YAP interaction inhibitor project, luminescence, HEK-TIYL cells. AID 1259422, 2018. TEAD-Gal4/YAP UAS-luciferase luminescence. 1.4% of 640,000 active. inhibition, % at 9.12 µM; in the data active means inhibition above about 32%;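 further: 0% = median of test compound wells and 100% = reference inhibitor wells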
An asterisk follows results filed as active. Most compounds without a hit are left out; they make up all but 3.4% or so of the library.

SMILES	GPR151 ag	FBW7 act	MITF inh	TEAD-YAP block
O=C(Nc1ccc2oc(-c3ccccc3)nc2c1)c1cc([N+](=O)[O-])ccc1Br	0	1	20	36*
COc1cc(/C=C2/NC(=O)N(CC(=O)Nc3ccc(C)cc3)C2=O)ccc1O	1	0	17	7
COc1cc(OC)c(CN(CCCN(C)C)CCCN(C)C)cc1Br	0	0	9	-4
O=C(CSc1nc(-c2ccccc2)ns1)N1CCCCCC1	-2	0	9	39*
CC(C)N(C(=O)Cn1cc(S(=O)(=O)CC(=O)NC(C)(C)C)c2ccccc21)C(C)C	0	0	0	1
Cc1cc(C)c2sc(NC(=O)Cc3ccc(Cl)cc3)nc2n1	-1	0	9	-7
CC(C)(C)NC(=O)Cn1c(SCC(N)=O)nc2ccccc21	-3	2.0*	19	-51
O=C(CSc1nc2ccccc2[nH]1)Nc1ccc(Cl)cn1	1	0	6	75*
Cc1ccc(-c2ncn(-c3ccc(Nc4ncc5cccc(-c6ccc7c(c6)OCO7)c5n4)cc3)n2)cn1	0	1	3	1
CCOC(=O)CNC(=O)c1sc2ncn(Cc3cccc(F)c3)c(=O)c2c1C	-1	1	12	-9
O=C(Nc1ccc2c(c1)Cc1ccccc1-2)c1cc(Br)ccc1Cl	1	0	14	50*
Cc1cc(C)c(C#N)c(S(=O)Cc2ccc(Cl)cc2)n1 (stereo not drawn)	0	0	6	0
O=C(COc1ccccc1-c1ccccc1)N/N=C\c1ccc[nH]1	0	0	6	51*
COc1cc(CNc2ccc(N(C)C)cc2)ccc1OCC(=O)NC(C)(C)C	1	0	15	37*
CC1(c2csc(Nc3ccccc3Cl)n2)CCC(=O)O1 (stereo not drawn)	-2	0	11	35*
N#Cc1ccc(COc2ccc3ccc(=O)oc3c2)cc1	-1	0	-3	-48
O=C(NCc1ccccc1)C1CCN(c2ccc(Nc3ccc(-n4ccnc4)cc3)nn2)CC1	-2	0	11	2
Fc1ccccc1NC(=S)NCCN1CCOCC1	0	0	20	-3
N#Cc1ccccc1NC(=O)COC(=O)CSc1nnc(-c2ccc3c(c2)OCO3)o1	-2	0	-1	38*
O=C1CCCCN1c1cccc(NS(=O)(=O)c2ccccc2)c1	-1	0	4	0
NNC(=O)CNc1c(-c2ccsc2)nc2ccccn12	0	0	0	52*
CCc1cc2c(=O)c(-c3ccc4c(c3)OCCCO4)c(C)oc2cc1OC(=O)N1CCOCC1	2	-1	10	5
O=C(Nc1ccc(-c2cn[nH]c2)cc1OCCN1CCCC1)OCc1ccccc1	-1	0	3	-2
COc1cccc(CN(CCCN(C)C)C(=O)Nc2ccc(-c3cn[nH]c3)cc2OC)c1	1	0	-10	-12
Clc1cccc(-n2ncc3c(NCCCn4ccnc4)ncnc32)c1	-2	0	-4	56*
SMILES	GPR151 ag	FBW7 act	MITF inh	TEAD-YAP block
Cc1cc(O)c(NC(=O)c2cc([N+](=O)[O-])ccc2Cl)cc1C	-1	1	6	43*
C=CCN1C(=O)/C(=C\c2cc(C)n(-c3ccccc3F)c2C)C(C(=O)OC)=C1C	-1	0	1	36*
CC(NC(=O)c1nn2c(C(F)(F)F)cc(-c3ccccc3)nc2c1Br)C1CC2CCC1C2 (stereo not drawn)	0	0	-1	15
O=S(=O)(NCCCN1CCN(c2ccccc2)CC1)c1cc(F)ccc1F	0	0	8	6
CC1CCCC(C)N1CCNc1nc2ccccc2c2nc(-c3cccnc3)nn12 (stereo not drawn)	0	0	3	81*
Cc1ccc(C)c(S(=O)(=O)Nc2ccc3scnc3c2)c1	1	0	14	39*
CC1(c2ccccc2Cl)NC(=O)N(Cc2ccccc2C#N)C1=O (stereo not drawn)	3	0	-17	11
COc1ccc(/C=C/c2ccc3ccccc3[n+]2[O-])cc1	-3	0	3	72*
COC(=O)c1c(NC(=O)C2C3C=CC(C3)C2C(=O)O)sc2c1CCCCCC2 (stereo not drawn)	-1	0	3	22
CCOC(=O)c1[nH]c(C)c(CNC2CCCCC2)c1C	1	0	13	3
N#C/C(=C1\NC(=O)CS1)C(CC(=O)c1cccs1)c1ccc(F)cc1 (stereo not drawn)	0	0	-4	-5
